# Assay results published in publication PMC7862700, “An all-to-all approach to the identification of sequence-specific readers for epigenetic DNA modifications on cytosine”.
# What was measured:
# Assay in all cases: DAPPL (digital affinity profiling via proximity ligation, sequencing); 10 mM Tris-HCl pH 7.5, 50 mM NaCl, 1 mM DTT, 4% glycerol, room temperature, 30 min; GST-TFs on glutathione beads, 16-mer random dsDNA library, 0.1% formaldehyde crosslink after washing; high values mean tight binding
# Conditions in all cases: protein: recombinant; tags: N-terminal GST; dsDNA, one strand shown
# FEV = target: T1, FEV (Homo sapiens, UniProt Q99581 1-238)
# T1 sequence: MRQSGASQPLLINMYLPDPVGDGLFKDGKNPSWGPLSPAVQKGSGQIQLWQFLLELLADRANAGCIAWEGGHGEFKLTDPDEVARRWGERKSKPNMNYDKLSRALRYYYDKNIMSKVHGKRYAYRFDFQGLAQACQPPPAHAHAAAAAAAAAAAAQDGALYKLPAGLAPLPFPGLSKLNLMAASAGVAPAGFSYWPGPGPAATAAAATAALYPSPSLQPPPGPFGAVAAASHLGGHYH
# Procedure, shortened: (§1)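 Sequencing on an Illumina NextSeq500 followed washing, crosslinking with 0.1% formaldehyde, proximity ligation (BsaI/T4 ligase, 1 h, 37 °C) and PCR amplification of pools that had been incubated for 30 min at room temperature with 200 nmole of a random double-stranded 16-mer DNA library in Tris/NaCl/DTT/glycerol buffer. Each pool held DNA-barcoded human transcription factors, expressed in yeast as GST fusions and captured on glutathione beads, plus a tag-only sample. Binding signal is a hexamer's read frequency for a factor divided by its frequency in the tag-only sample.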
# ETV5 = ETV5 (Homo sapiens, UniProt P41161 1-510)
# Procedure, shortened: as §1
# SPIC = target: T2, SPIC (Homo sapiens, UniProt Q8N5J4 1-248)
# T2 sequence: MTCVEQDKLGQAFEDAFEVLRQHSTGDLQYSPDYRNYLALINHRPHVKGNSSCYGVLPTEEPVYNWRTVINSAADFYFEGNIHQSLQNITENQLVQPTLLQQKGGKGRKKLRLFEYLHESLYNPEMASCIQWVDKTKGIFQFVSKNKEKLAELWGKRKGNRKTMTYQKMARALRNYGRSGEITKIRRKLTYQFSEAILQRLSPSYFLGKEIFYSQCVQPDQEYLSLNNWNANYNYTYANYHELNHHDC
# Procedure, shortened: as §1
# ELF4 = ELF4 (Homo sapiens, UniProt Q99607 1-663)
# Procedure, shortened: as §1
# ELK4 = target: T3, ELK4 (Homo sapiens, UniProt P28324-2 1-405)
# T3 sequence: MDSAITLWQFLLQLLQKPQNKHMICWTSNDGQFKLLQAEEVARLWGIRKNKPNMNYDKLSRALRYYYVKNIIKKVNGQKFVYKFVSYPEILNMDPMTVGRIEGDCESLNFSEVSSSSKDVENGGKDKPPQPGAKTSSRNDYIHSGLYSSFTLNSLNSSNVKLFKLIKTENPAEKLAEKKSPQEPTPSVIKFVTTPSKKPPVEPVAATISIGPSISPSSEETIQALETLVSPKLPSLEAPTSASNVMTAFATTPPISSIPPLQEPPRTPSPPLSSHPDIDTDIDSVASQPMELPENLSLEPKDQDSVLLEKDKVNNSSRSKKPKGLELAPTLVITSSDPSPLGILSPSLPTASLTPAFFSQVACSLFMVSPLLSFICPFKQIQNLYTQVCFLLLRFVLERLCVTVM
# Procedure, shortened: as §1
# ETV2 = target: T4, ETV2 (Homo sapiens, UniProt O00321 1-342)
# T4 sequence: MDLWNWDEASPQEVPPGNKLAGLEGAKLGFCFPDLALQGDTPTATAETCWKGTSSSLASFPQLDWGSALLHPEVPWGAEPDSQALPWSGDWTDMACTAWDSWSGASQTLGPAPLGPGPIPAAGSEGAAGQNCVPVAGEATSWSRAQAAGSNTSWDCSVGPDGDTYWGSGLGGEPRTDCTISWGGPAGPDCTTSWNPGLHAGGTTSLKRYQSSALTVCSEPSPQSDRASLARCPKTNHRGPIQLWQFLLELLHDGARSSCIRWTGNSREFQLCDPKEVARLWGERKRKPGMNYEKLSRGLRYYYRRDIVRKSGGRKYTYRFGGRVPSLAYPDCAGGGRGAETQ
# Procedure, shortened: as §1
# ELF3 = target: T5, ELF3 (Homo sapiens, UniProt P78545 1-371)
# T5 sequence: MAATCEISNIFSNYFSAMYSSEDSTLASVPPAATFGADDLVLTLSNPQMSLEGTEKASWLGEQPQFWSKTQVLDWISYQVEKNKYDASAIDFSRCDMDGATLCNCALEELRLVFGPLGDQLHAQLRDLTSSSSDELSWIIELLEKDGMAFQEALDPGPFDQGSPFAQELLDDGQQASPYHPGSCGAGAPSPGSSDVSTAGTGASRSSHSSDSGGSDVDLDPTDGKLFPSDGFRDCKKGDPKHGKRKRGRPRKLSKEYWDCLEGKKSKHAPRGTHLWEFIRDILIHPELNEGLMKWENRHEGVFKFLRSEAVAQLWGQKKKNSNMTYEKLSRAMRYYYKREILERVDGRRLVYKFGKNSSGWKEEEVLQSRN
# Procedure, shortened: as §1
# CRX = CRX (Homo sapiens, UniProt O43186 1-299)
# Procedure, shortened: as §1
# ETV1 = ETV1 (Homo sapiens, UniProt P50549 1-477)
# Procedure, shortened: as §1
# ERF = target: T6, ERF (Homo sapiens, UniProt P50548 1-548)
# T6 sequence: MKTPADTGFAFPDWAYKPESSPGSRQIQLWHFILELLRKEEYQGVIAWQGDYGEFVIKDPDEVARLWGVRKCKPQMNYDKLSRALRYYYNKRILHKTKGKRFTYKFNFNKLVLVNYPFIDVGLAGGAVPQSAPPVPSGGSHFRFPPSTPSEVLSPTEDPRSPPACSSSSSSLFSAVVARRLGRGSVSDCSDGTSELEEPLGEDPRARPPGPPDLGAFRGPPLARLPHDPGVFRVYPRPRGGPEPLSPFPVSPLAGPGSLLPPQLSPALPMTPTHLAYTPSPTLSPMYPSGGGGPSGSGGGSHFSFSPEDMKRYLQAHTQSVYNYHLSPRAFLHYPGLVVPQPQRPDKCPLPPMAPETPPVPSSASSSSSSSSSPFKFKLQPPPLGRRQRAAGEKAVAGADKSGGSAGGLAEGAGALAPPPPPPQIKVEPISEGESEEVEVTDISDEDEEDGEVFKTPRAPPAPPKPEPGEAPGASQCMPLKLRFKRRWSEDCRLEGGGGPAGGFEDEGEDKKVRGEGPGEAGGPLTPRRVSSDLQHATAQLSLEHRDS
# Procedure, shortened: as §1
# ETV3L = target: T7, ETV3L (Homo sapiens, UniProt Q6ZN32 1-361)
# T7 sequence: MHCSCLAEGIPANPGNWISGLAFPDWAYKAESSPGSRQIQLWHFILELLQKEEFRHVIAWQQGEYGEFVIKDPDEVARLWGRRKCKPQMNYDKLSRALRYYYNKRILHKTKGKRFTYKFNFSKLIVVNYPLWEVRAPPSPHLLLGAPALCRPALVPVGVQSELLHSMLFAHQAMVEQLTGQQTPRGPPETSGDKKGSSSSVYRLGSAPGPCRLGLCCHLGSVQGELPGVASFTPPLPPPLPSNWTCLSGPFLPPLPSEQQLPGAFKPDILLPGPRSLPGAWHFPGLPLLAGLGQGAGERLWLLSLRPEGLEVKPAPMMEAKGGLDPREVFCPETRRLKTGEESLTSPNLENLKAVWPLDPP
# Procedure, shortened: as §1
# ETS2 = target: T8, ETS2 (Homo sapiens, UniProt P15036 1-469)
# T8 sequence: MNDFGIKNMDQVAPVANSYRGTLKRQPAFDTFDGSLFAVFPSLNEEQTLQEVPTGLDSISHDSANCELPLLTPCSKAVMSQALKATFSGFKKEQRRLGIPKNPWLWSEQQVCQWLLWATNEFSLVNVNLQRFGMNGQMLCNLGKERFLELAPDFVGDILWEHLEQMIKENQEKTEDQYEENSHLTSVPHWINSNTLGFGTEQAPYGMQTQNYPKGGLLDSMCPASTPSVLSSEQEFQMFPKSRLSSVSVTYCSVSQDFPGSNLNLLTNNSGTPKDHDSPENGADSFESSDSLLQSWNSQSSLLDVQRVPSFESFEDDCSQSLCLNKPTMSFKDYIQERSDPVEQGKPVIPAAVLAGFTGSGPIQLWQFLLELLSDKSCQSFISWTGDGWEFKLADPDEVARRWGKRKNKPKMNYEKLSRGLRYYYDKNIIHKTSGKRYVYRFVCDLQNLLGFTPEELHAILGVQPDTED
# Procedure, shortened: as §1
# SPDEF = target: T9, SPDEF (Homo sapiens, UniProt O95238 1-335)
# T9 sequence: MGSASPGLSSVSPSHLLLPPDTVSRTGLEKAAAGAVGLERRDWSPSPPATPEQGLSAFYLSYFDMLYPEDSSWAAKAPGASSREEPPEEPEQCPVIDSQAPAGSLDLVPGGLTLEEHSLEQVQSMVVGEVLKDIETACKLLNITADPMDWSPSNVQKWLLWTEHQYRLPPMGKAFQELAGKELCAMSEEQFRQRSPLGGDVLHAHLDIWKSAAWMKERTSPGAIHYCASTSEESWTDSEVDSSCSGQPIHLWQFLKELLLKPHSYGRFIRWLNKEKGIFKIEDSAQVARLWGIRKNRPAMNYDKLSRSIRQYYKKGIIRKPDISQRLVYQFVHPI
# Procedure, shortened: as §1
# ETV7 = target: T10, ETV7 (Homo sapiens, UniProt Q9Y603 1-341)
# T10 sequence: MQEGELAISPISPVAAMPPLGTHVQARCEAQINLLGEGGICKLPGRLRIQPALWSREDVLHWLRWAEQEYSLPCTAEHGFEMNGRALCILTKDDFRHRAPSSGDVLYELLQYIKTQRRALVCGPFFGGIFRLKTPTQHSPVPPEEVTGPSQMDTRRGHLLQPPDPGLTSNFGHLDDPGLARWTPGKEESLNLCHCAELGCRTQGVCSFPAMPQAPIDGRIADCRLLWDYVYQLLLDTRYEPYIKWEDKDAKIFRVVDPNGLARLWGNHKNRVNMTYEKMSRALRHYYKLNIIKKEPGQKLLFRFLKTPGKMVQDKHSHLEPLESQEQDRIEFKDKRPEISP
# Procedure, shortened: as §1
# ELF5 = target: T11, ELF5 (Homo sapiens, UniProt Q9UKW6-2 1-255)
# T11 sequence: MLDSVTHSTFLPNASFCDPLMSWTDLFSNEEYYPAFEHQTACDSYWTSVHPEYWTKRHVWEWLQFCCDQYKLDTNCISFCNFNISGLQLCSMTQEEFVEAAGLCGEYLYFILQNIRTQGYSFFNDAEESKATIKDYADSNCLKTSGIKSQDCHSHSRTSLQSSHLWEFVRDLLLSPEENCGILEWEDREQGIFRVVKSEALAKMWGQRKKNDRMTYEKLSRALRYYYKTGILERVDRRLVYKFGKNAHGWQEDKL
# Procedure, shortened: as §1
# ETV3 = target: T12, ETV3 (Homo sapiens, UniProt P41162-2 1-143)
# T12 sequence: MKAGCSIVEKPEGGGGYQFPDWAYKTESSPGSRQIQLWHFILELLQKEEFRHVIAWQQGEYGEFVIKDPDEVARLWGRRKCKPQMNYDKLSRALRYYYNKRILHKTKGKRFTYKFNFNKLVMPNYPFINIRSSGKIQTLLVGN
# Procedure, shortened: as §1
# ETV6 = ETV6 (Homo sapiens, UniProt P41212 1-452)
# Procedure, shortened: as §1
# Sequence of ELF4 (Q99607 whole entry): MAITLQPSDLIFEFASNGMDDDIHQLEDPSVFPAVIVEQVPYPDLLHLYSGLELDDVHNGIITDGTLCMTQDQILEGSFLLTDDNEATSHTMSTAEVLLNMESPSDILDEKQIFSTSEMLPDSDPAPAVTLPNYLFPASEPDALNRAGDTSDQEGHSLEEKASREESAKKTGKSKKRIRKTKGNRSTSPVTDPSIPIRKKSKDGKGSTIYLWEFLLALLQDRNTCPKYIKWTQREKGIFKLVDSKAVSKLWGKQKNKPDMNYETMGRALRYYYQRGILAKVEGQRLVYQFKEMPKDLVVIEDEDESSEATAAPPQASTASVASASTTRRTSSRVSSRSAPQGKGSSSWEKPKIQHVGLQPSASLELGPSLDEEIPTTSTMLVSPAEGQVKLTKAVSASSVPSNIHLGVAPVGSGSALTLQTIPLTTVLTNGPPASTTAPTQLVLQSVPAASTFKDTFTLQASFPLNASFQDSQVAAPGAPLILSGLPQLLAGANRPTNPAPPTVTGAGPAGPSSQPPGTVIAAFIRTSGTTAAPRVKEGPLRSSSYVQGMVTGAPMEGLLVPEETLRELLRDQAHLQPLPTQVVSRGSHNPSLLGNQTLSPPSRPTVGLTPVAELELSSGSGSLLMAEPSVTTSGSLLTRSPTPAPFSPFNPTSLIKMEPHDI
# Sequence of CRX (O43186 whole entry): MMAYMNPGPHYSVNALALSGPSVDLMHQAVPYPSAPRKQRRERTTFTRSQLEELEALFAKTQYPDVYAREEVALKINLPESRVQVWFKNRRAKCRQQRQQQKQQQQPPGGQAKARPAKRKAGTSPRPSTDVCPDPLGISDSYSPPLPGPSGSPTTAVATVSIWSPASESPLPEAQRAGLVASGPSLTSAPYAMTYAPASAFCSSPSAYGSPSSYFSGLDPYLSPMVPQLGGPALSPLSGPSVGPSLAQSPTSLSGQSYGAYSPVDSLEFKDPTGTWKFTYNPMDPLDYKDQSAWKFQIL
# Sequence of ETV6 (P41212 whole entry): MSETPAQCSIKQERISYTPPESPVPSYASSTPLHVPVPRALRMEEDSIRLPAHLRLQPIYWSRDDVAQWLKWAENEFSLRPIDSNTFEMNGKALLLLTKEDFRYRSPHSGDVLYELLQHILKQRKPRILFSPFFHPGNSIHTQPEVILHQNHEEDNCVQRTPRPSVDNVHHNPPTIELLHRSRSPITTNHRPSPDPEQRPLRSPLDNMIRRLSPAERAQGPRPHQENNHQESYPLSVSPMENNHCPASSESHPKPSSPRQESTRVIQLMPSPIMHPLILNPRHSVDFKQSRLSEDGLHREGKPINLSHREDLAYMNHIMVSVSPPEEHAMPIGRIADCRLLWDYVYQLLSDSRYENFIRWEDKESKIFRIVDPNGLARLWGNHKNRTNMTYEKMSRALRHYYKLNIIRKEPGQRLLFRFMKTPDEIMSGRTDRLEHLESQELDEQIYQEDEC
# Sequence of ETV1 (P50549 whole entry): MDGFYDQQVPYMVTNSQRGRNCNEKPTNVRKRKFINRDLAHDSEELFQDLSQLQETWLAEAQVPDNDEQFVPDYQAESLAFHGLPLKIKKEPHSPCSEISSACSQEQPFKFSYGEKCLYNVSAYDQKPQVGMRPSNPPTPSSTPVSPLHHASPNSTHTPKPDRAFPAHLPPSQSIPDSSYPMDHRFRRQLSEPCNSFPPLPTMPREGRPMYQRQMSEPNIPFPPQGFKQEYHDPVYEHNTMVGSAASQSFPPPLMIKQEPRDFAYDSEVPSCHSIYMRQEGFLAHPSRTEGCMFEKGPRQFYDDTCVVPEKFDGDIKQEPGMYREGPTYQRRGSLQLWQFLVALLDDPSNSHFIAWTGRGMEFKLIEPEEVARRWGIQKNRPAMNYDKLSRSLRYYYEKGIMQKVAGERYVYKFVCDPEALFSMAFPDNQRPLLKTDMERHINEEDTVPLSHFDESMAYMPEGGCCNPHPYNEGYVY
# Sequence of ETV5 (P41161 whole entry): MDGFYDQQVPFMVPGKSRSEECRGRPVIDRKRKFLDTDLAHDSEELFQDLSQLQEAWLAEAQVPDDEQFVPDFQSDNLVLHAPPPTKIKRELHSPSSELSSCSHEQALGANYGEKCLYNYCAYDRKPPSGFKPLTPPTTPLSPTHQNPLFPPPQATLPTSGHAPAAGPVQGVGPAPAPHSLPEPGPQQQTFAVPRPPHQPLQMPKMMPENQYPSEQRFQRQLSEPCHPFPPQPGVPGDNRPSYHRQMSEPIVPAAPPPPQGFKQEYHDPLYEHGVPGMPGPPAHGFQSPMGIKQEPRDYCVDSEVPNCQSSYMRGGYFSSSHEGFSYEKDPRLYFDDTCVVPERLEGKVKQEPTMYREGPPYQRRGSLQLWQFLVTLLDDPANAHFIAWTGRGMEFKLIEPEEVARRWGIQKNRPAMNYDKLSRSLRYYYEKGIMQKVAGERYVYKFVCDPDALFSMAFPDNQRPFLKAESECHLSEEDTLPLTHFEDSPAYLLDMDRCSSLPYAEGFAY
Sequence,binding signal (FEV),binding signal (ETV5),binding signal (SPIC),binding signal (ELF4),binding signal (ELK4),binding signal (ETV2),binding signal (ELF3),binding signal (CRX),binding signal (ETV1),binding signal (ERF),binding signal (ETV3L),binding signal (ETS2),binding signal (SPDEF),binding signal (ETV7),binding signal (ELF5),binding signal (ETV3),binding signal (ETV6)
TCACAT,"1.28 fold enrichment (6-mer frequency, TF over GST control)","1.28 fold enrichment (6-mer frequency, TF over GST control)","1.11 fold enrichment (6-mer frequency, TF over GST control)","1.15 fold enrichment (6-mer frequency, TF over GST control)","1.17 fold enrichment (6-mer frequency, TF over GST control)","1.32 fold enrichment (6-mer frequency, TF over GST control)","1.21 fold enrichment (6-mer frequency, TF over GST control)","1.09 fold enrichment (6-mer frequency, TF over GST control)","1.21 fold enrichment (6-mer frequency, TF over GST control)","1.24 fold enrichment (6-mer frequency, TF over GST control)","1.24 fold enrichment (6-mer frequency, TF over GST control)","1.25 fold enrichment (6-mer frequency, TF over GST control)","1.44 fold enrichment (6-mer frequency, TF over GST control)","1.3 fold enrichment (6-mer frequency, TF over GST control)","1.14 fold enrichment (6-mer frequency, TF over GST control)","1.21 fold enrichment (6-mer frequency, TF over GST control)","1.23 fold enrichment (6-mer frequency, TF over GST control)"
TGATGT,"1.26 fold enrichment (6-mer frequency, TF over GST control)","1.22 fold enrichment (6-mer frequency, TF over GST control)","1.11 fold enrichment (6-mer frequency, TF over GST control)","1.32 fold enrichment (6-mer frequency, TF over GST control)","1.31 fold enrichment (6-mer frequency, TF over GST control)","1.26 fold enrichment (6-mer frequency, TF over GST control)","1.21 fold enrichment (6-mer frequency, TF over GST control)","1.05 fold enrichment (6-mer frequency, TF over GST control)","1.26 fold enrichment (6-mer frequency, TF over GST control)","1.16 fold enrichment (6-mer frequency, TF over GST control)","1.21 fold enrichment (6-mer frequency, TF over GST control)","1.29 fold enrichment (6-mer frequency, TF over GST control)","1.26 fold enrichment (6-mer frequency, TF over GST control)","1.18 fold enrichment (6-mer frequency, TF over GST control)","1.23 fold enrichment (6-mer frequency, TF over GST control)","1.15 fold enrichment (6-mer frequency, TF over GST control)","1.22 fold enrichment (6-mer frequency, TF over GST control)"
